Compound activity (PubChem)
Sampled rows, rich in hits. Any-hit rate of the full collection: about 8.3%.
MCF10A rerep: DNA re-replication induction in MCF 10a cells; Potency, µM (titrated, usually from 46.1 µM), for the others: at the top dose activity, positive = re-replication, actives largely listed as activators; AID 624296; MCF 10A DNA re-replication, Hoechst nuclear intensity, 48 h; hit rate 2.9% among 350,000; further: potency means the concentration at half of the fitted maximal effect; % of control where 0% means no effect; nearly all actives have a fitted effect of over 50% in size
RORgamma inh: inhibitors of mouse ROR gamma transcriptional activity; Drosophila S2 Gal4-RORgamma UAS-luciferase reporter, 20 h; Potency, µM (series often up to 53.6 µM), without a hit: at the top dose activity change, negative = inhibition, actives largely listed as inhibitors; AID 2551; hit rate 5.4% among 310,000; further: potency means the concentration at half of the fitted maximal effect; on the % scale 0 is the no-effect control and ±100 the full control effect; nearly all actives have a fitted effect of over 60% in size
Target sequence (P51450 whole entry, looked up, the tested form may be a part): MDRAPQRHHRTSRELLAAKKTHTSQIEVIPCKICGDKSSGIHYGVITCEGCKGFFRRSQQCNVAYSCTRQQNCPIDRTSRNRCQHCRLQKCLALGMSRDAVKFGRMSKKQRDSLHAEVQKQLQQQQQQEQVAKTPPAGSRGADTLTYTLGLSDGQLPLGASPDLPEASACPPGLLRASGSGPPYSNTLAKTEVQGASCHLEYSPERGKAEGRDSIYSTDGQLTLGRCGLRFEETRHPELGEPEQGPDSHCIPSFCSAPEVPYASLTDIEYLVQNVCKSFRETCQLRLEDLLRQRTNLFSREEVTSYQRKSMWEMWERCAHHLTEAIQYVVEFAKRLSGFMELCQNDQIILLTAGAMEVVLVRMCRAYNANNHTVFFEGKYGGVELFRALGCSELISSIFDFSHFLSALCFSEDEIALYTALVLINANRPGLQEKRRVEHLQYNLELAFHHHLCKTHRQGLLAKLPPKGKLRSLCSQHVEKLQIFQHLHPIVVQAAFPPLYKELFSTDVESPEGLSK
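In this cell-based reporter format, copper sulfate (700 uM final) drives Gal4–ROR gamma fusion expression from a metallothionein promoter in Drosophila Schneider cells; compounds preincubated 1 hr, reporter read after 20 hr at ambient temperature.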
SW480 rerep: induces DNA re-replication in SW480 colon adenocarcinoma cells | SW480 DNA re-replication, Hoechst DNA content imaging, 48 h | Potency, µM (doses to about 46.1 µM), for inactives: at the highest dose re-replication activation, most hits filed as activators | hit rate 1.8% among 340,000 | AID 624297; further: potency means the concentration at half of the fitted maximal effect; % of control where 0% means no effect; nearly all actives have a fitted effect of over 55% in size
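DNA re-replication was detected as more nuclei of elevated Hoechst intensity after 48 hr exposure to compound (23 nL pinned per well of 250 cells).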
Chronic BCR inh: chronic active BCR signaling inhibition. ABC-DLBCL IkBa-CBG/CBR reporter, luminescence ratio, 4 h. Potency, µM (highest dose often 46.1 µM), without a hit: top-dose activity change, negative = inhibition, usual class: inhibitors. hit rate 0.05% among 340,000. AID 493014; active means well fitted inhibition curve with a large enough effect in the signal ratio, with a control signal flat, not every such curve was filed as active; inconclusive means small, poorly fitted or top-dose-only effect, or effect the other way, or a change in a side signal; the % refers to the signal ratio;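 further: potency means the concentration at half of the fitted maximal effect; plate controls were basal doxycycline-induced cells for no effect and cells given 10 µM MG132 for full effect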
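Cell line TMD8 (human ABC DLBCL), stably expressing tet-inducible CBG68-IkBa fusion and CBR; IMDM/0.5% FBS; cpd up to 46 uM; dox induction, 4 h, 37C/5% CO2; dual luminescence; green/red ratio; MG132 control.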
Giardia killer: kills Giardia lamblia; activity change, % at 7.66 µM, hits read low; Giardia lamblia trophozoite viability; hit rate 0.15% among 340,000; in the data active means activity change below about -80%; inconclusive means between about -30% and that limit;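 further: parasites exposed to compound for two days anaerobically before the ATP read; on the % scale 0 is the no-effect control and ±100 the full control effect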
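Giardia trophozoites, 100 cells per well, were exposed to compounds for 48 hrs at 37 deg C under anaerobic conditions; viability was then read as ATP content by bioluminescence after 15-30 min at room temperature.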
VP16 counter: inhibits Gal4-VP16 luciferase reporter, ROR gamma counter-screen. Drosophila S2 Gal4-VP16 UAS-luciferase, luminescence, 20 h. Potency, µM (doses to about 53.6 µM), without a hit: at the highest dose activity, negative = inhibition, actives largely listed as inhibitors. hit rate 3.5% among 310,000;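 further: Gal4-VP16 expression switched on by copper sulfate through the metallothionein promoter; potency means the concentration at half of the fitted maximal effect; on the % scale 0 is the no-effect control and ±100 the full control effect; nearly all actives have a fitted effect of over 50% in size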
An asterisk follows results filed as active; u = inconclusive; x = no result given; [ ] = dose if it differs, or a comment. Unless noted, the call rests on the fitted dose curve; in most records, active means well fitted curve in the direction sought with a large enough effect; inconclusive means small, poorly fitted or top-dose-only effect, or another doubt; inactive means no such curve, though single readings can be large; an effect the other way counts as inactive or inconclusive.

SMILES	MCF10A rerep	RORgamma inh	SW480 rerep	Chronic BCR inh	Giardia killer	VP16 counter
Cc1ccc(Cn2c(=S)[nH]c3ccc(N4CCOCC4)cc3c2=O)o1	u	3.2µM*	23µM*	u	-2	4µM*
CCOc1ccc2nc(NC(=O)CCn3cccc3)sc2c1	9%	5µM*	-13%	8%	24	u
COc1ccc(/C=C2\SC(=S)N(CCCC(=O)N3CCN(C)CC3)C2=O)cc1	u	7.1µM*	-1%	u	2	u
CCOc1ccc(/C=N/Nc2cc(C)nc(N3CCOCC3)n2)cc1	9%	31%	11%	3%	3	-8%
COc1cc(C2C=C(C34CC5CC(CC(C5)C3)C4)NC(=S)N2)cc(OC)c1OC (stereo not drawn)	-1%	1µM*	u	-14%	-7	0.79µM*
NC(=O)c1cccnc1Oc1ccc(Cl)cc1	0%	1%	16%	u	-1	8%
O=C(N/N=C1/C[C@@H](O)[C@@H](O)[C@@H]2[C@@H]3C(=O)N(c4cccc(Oc5ccccc5)c4)C(=O)[C@H]3CC[C@@H]12)OCc1ccccc1	x	4%[10 µM]	x	x	x	-8%[10 µM]
O=C(N/N=C/c1cccs1)c1ccccn1	0%	14µM*	-5%	u	12	u
Nc1c(-c2cccs2)cnc2c(-c3ccc(F)cc3)cnn12	15%	u	1%	u	-15	-20%
Cc1nccn1CCN(C)Cc1cn(Cc2ccccc2)nc1-c1ccc2c(c1)OCO2	23%	-26%	3%	0%	5	2%
CC(C)n1c(C(=O)OCC(=O)NCc2ccc3c(c2)OCO3)cc2occc21	2%	4%	16%	u	-6	-2%
Cc1ccc(C)c(Cn2nnc3c(=O)[nH]c(C(=O)NCc4ccco4)nc32)c1	37%	7%[10 µM]	19%	9%	4	1%
CCN(Cc1cc(=O)n2cc(Cl)c(C)c(Cl)c2n1)Cc1nc2ccccc2c(=O)[nH]1	-44%	13µM*	6%	16%	10	u
CCOC(=O)/C=C/C(=O)N1CCN(C(=O)/C=C/C(=O)OCC)CC1	15µM*	4%	u	-18%	5	-10%
CC(=O)c1ccc(N2C(=O)C3C(C2=O)C(C(=O)c2ccc(Cl)cc2)N2CCCC32)cc1 (stereo not drawn)	12µM*	u	u	-7%	-13	-24%
COc1ccc([N+](=O)[O-])cc1/C=N/NC(=O)CNC(=O)C(c1ccccc1)c1ccccc1	14%	u	24%	-3%	-9	u
COc1ccc(-c2csc(NC(=S)NC(=O)c3ccc(S(=O)(=O)N(C)C)cc3)n2)cc1OC	6%	2.8µM*	3%	u	18	u
CCCCOc1ccc(/C(O)=C(\C#N)c2nc3ccccc3[nH]2)cc1	1%	-23%	3%	u	-9	1%
CCOC(=O)c1c(C)[nH]c(C(=O)CSc2nnc(-c3cccs3)n2Cc2ccccc2)c1C	u	-20%	u	3%	11	-5%
c1ccc(-c2nnc(-c3ccco3)o2)cc1	5%	-34%	0%	-14%	0	u
CCCCNC(=O)NCCN1CCOCC1	1%	3%	-9%	u	-10	-6%
Cc1ccc(CNC(=O)C2CCN(c3nc(C)cc(C)n3)CC2)cc1	-6%	x	-9%	x	-14	x
CCOc1ccc(-c2ccc(SC)nn2)cc1	-5%	u	5%	u	-87*	u
CCOC(=O)C1=C(C)N(C)C(=S)NC1c1ccc(Cl)cc1 (stereo not drawn)	3%	u	2%	u	1	3.5µM*
Cc1nc([N+](=O)[O-])c(Br)n1CC(=O)c1ccc(Br)cc1	u	11µM*	u	u	-3	u
SMILES	MCF10A rerep	RORgamma inh	SW480 rerep	Chronic BCR inh	Giardia killer	VP16 counter
CN(CC(=O)Nc1ccc(F)cc1)C(=O)COC(=O)C1=COCCO1	-1%	x	-11%	-19%	0	x
O=C(CCCCCn1c(=O)[nH]c2ccccc2c1=O)NCc1ccccc1	x	x	x	-5%	x	x
O=C(N/C(=C\c1cccc([N+](=O)[O-])c1)C(=O)N1CCOCC1)c1ccco1	2%	-11%	-2%	4%	15	11%
NCCN1CCN(CC(=O)N2c3ccccc3C(=O)Nc3cccnc32)CC1	4%	x	-3%	x	-18	x
Cc1cccc(NC(=O)c2ccc(S(=O)(=O)N(C)C)cc2)n1	-1%	u	0%	4%	-16	-4%
Cc1cc(Br)ccc1NC(=S)N1CCOCC1	-36%	13µM*	-4%	-7%	24	1%
NC(=O)c1sc2nc3c(cc2c1N)CCCCCC3	12%	11%	-12%	-28%	1	u
COc1ccc(Cl)cc1NC(=S)NN1CCOCC1	-2%	5µM*	-9%	2%	-1	u
O=C1c2ccccc2OC2(C=Cc3ccccc3O2)N1Cc1ccccc1 (stereo not drawn)	13µM*	27%	u	u	7	8%
Fc1ccc(NC(=S)N2CCOCC2)c(F)c1	1%	0%	-4%	u	-3	-6%
COc1ccc(CO[C@@H]2O[C@H](CO)[C@@H](O)[C@H](O)[C@H]2NC(C)=O)cc1OC	0%	-2%	-10%	u	18	6%
Cc1cc(-c2nc3cc(F)ccc3s2)ccc1N	10µM*	x	18µM*	x	u	x
CC(=O)NC(=S)Nc1ccccc1N1CCN(C(=O)c2ccccc2)CC1	5%	6.3µM*	-12%	-8%	-22	5µM*
Cn1c(=O)c2c([nH]c(=S)n2Cc2ccc(Cl)cc2)n(C)c1=O	-11%	13µM*	1%	1%	-11	u
N#C/C(=N/Nc1ccc(OC(F)(F)F)cc1)C(N)=S	u	4.5µM*	-8%	u	1	4.5µM*
